HDAC3 inhib: inhibitors of human histone deacetylase 3. recombinant HDAC3, fluorogenic peptide/trypsin coupled, fluorescence. inhibition, % at 8.3 µM. actives 0.15% (n = 320,000). AID 2718; in the data active = inhibition above about 26%, passing the limit was not always enough
GC-B act: GC-B (human) receptor activation; P20594; HEK293-GC-B cells, CNP EC30, cGMP TR-FRET; 0% at EC30 CNP, 100% saturating CNP; activation, % at 10 µM; actives 0.11% (n = 370,000);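 active = activation at 10 µM reaching about 35% in either raw or pattern-adjusted values, limit read from the data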
ALR inh: inhibitors of human sulfhydryl oxidase ALR; purified ALR, DTT oxidation, H2O2 HRP-luminol luminescence; inhibition, % (no concentration beside the values); actives 3.8% (n = 290,000); P55789; AID 485317;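 active = mean replicate inhibition above about 79%, with every replicate also reaching it, limit read from the data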
Target sequence (P55789 whole entry, looked up): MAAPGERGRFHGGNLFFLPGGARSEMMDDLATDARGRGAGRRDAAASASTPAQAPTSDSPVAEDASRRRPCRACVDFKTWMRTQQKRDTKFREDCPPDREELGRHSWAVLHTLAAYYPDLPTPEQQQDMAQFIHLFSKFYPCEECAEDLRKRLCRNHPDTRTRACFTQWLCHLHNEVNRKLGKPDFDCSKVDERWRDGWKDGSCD
GC-A act: GC-A (human) enzyme activation. actives 0.14% (n = 370,000). P16066. HEK293 GC-A cells, cGMP TR-FRET, EC30 ANP; 0% at EC30 ANP, 100% saturating ANP. activation, % at 10 µM; in the data active = activation above about 40%
Starred values were filed as active, the others as inactive; / = no result given. The sample as a whole holds a higher share of hits than the screen did.

SMILES	HDAC3 inhib	GC-B act	ALR inh	GC-A act
CCC(=O)N1CCC(C)(C(=O)NCc2ccc(F)cc2)C1 (stereo not given)	/	-1	/	5
COc1ccc(NC(=O)c2cc3c(s2)CCC3)cc1S(=O)(=O)N1CCOCC1	-1	4	99*	8
Cc1ccc(CNc2ccc3c(c2)ncn3C)cc1	-2	0	67	2
COc1cc(/C=C2\C(=O)ON=C2c2ccccc2)cc(Cl)c1O	7	-3	99*	15
O=C(CSc1ncc(-c2ccccc2)[nH]1)Nc1ccccc1F	-3	-3	12	0
CCOc1cc(/C=N/NC(=O)NN(C)c2ncc(C(F)(F)F)cc2Cl)ccc1O	9	-2	99*	-7
Fc1ccccc1Nc1n[nH]c(=S)s1	6	-4	99*	2
O=C(O)COc1ccccc1/C=N/n1c(C2CCCCC2)n[nH]c1=S	-1	2	97*	-2
O=C(CSc1nnc(-c2ccc(F)cc2)c2ccccc12)Nc1ccccc1	6	-1	99*	-1
O=C(CCc1ccc(O)c(O)c1)NNC(=S)NCCc1ccccc1	-2	-1	99*	2
Cc1ccccc1-n1nc2c(c1NC(=O)c1cc3ccccc3oc1=O)CS(=O)C2 (stereo not given)	3	/	-14	/
Cc1c(C(=O)NCCSCc2ccc(Cl)cc2Cl)cccc1[N+](=O)[O-]	12	-7	-7	-9
CCS(=O)(=O)Nc1c(C(=O)O)[nH]c2ccccc12	-36	-4	99*	-1
Nn1c(SCc2cn3cc(Cl)ccc3n2)nnc1-c1ccncc1	0	-5	98*	-2
Nc1cc([N+](=O)[O-])ccc1Nc1ccc(O)cc1	4	-5	99*	3
CC(=O)NNC(=O)c1[nH]c2ccc(Br)cc2c1-c1ccccc1	2	-8	97*	-14
CCCCC(=O)N(C)c1c(CC)nc2c(OCC(=O)N(C)C)cccn12	/	6	/	1
COC(=O)c1ccc(NC2CC(=O)N(c3ccccc3C)C2=O)cc1 (stereo not given)	4	4	-2	5
Nc1ncc2c(n1)-c1ccoc1CC2	-7	-2	89*	1
Clc1ccc(CSc2nnc(-c3cccnc3)n2Cc2ccco2)c(Cl)c1	5	-10	97*	-26
COc1ccc(-c2cc(C(F)F)n3ncc(C(=O)n4ccnc4C)c3n2)cc1	-6	0	99*	5
O=S(=O)(NC1CCCCC1)c1cccs1	-3	4	-14	7
CC(C)(CO)CNC(=O)CCc1nnc(-c2ccc(-c3ccccc3)cc2)o1	3	-5	/	6
CCc1ccc(NC(=O)CSc2ccc(-c3ccco3)nn2)cc1	4	2	98*	2
COc1ccc(CCC(=O)NNC(=O)Nc2cccc(Cl)c2)cc1	-7	-2	0	5
SMILES	HDAC3 inhib	GC-B act	ALR inh	GC-A act
Cc1ccccc1Cn1cc(COC(=O)NCC(C)C)nn1	/	6	/	2
O=C(Nc1ccn(CCCNCCCN2CCCC2=O)c(=O)n1)OCc1ccccc1	/	0	/	4
CCN(CC)C(=O)CN1C(=O)C2CCCCN2C(=O)c2ccccc21 (stereo not given)	/	-3	/	-1
CCOC(=O)c1[nH]c2ccc(OC)cc2c1N=CN(C)C	-9	-2	98*	-4
CSc1cccc(NC(=S)Nc2cc(C)ccc2C)c1	-3	1	0	5
COc1cccc(NC(=O)CCNC(=O)N2CC(=O)Nc3ccccc32)c1	1	-3	-1	1
COC(=O)CSC1=C(C#N)C(c2ccc(C)o2)CC(=O)N1 (stereo not given)	4	6	1	-4
Cc1cc(F)ccc1S(=O)(=O)Nc1ccc(C(=O)N2CCCCC2)cc1	0	3	-5	-2
N#CCC(=O)Nc1ccc(C(=O)OCC(=O)Nc2ccccc2-c2ccccc2)cc1	6	3	98*	-4
Cc1cc(/C=C2/C(=N)N3C(=NC2=O)SN=C3S(C)(=O)=O)c(C)n1-c1ccc(F)cc1	-3	2	62	0
CCCCc1ccc(NC(=O)CSc2nc(=O)n(CCN(CC)CC)c3c2CCCC3)cc1	0	-5	98*	-3
Cc1cccc(C)c1NC(=O)C1CCCN1S(=O)(=O)c1cccc2cccnc12 (stereo not given)	/	-3	/	0
CCOc1ccc(C2Nc3ccccc3NC3=C2C(=O)CC(C)(C)C3)cc1OC (stereo not given)	3	-3	98*	2
COc1ccc(Oc2cn[nH]c2-c2ccc(O)cc2O)cc1	-4	7	30	23
O=C(CN1C(=O)NC2(CCCCCC2)C1=O)NCCc1ccc(F)cc1	/	0	/	-1
C(=N\N1CCOCC1)/c1nc(-c2ccccc2)n2ccccc12	9	-8	96*	-9
CCC(C)(C)c1ccc(Oc2cccc(C(=O)O)c2)cc1	-2	-1	39	2
O=C(CC(NCCc1ccccc1)C(=O)O)Nc1ccc(O)cc1 (stereo not given)	-3	6	91*	-2
O=C(OC(c1ccc(NS(=O)(=O)c2ccccc2)cc1)(C(F)(F)F)C(F)(F)F)c1ccccc1	34*	-1	-14	-1
COc1cc(/C=C/C(=O)OCC(=O)Nc2ccccc2Sc2ccc(Cl)cc2)ccc1O	-1	-2	91*	10
CC(=O)N1CCN(c2ccc(NCc3ccccc3)cc2)CC1	13	-1	99*	-6
Cc1ccc(/C=C/C(=O)NC2CCCCCCC2)o1	13	7	99*	8
CN1C(=O)c2cc(NS(=O)(=O)c3ccc(F)cc3)ccc2OC[C@H]2O[C@@H](CC(=O)NCC(F)(F)F)CC[C@@H]21	/	-4	/	6
CSCc1ccc(C(=O)NC2CC(C)(C)Cc3c2cnn3-c2ccc(F)cc2)o1 (stereo not given)	1	-3	94*	-7
O=C(CN1CCOc2ccccc21)NCc1ccc(Cl)cc1	-1	-2	99*	0
SMILES	HDAC3 inhib	GC-B act	ALR inh	GC-A act
CN(C)CCNC(=O)c1ccc2c(c1)N(Cc1ccc(F)cc1)CCS2	-60	-4	99*	-7
COc1ccccc1NC(=O)CSC(N)=O	63*	2	99*	-1
CCOc1cc(/C=C(\C#N)C(=O)NCc2cccnc2)ccc1O	12	1	88*	0
Nc1ccc(CCc2ccccn2)cc1	/	1	/	0
O=C(CSCc1ccc([N+](=O)[O-])cc1)NC1CCCCCC1	6	2	99*	-5
O=C(CCSCc1cccc(Cl)c1)NCCc1ccccc1	-3	-2	-26	-1
COc1ccc(-n2c(SC)nc3sc4c(c3c2=O)CCN(C)C4)cc1	/	7	/	3
COc1ccc(CCOC(=O)c2ccc(NC(=O)CC#N)cc2)cc1	7	5	89*	0
O=C(OCC(=O)N1CCc2ccccc21)c1nc(Cl)ccc1Cl	1	0	-8	2
Nc1ccc2nc(NC(=O)C3CCCCC3)sc2c1	0	-2	99*	3
Cc1nc2ccccc2n1CC(=O)c1ccccc1	-1	1	-6	-4
CC(C)CCCCCCNC(=S)Nc1ccc(S(=O)(=O)N2CCOCC2)cc1	29*	2	-2	-6

Screening data from PubChem.
